CSC inhib: cancer stem cell inhibition; cancer stem cell-like cells viability, luminescence; inhibition, % at 7.5 µM; hit rate 1.1% among 300,000; AID 2717; in the data active means inhibition above about 75%; tested in HMLE shEcad cells
Jurkat NFkB inh: lowers PMA/ionomycin-induced NF-kB signal in Jurkat cells. inhibition, % at 4 µM. hit rate 0.53% among 330,000. PMA/ionomycin-induced NF-kB luciferase reporter, luminescence. AID 435003; in the data active means inhibition above about 50%
Gli-Sufu antag: Gli-Sufu pathway antagonism | Sufu-KO-LIGHT fibroblasts, Gli luciferase reporter luminescence | hit rate 0.74% among 340,000 | inhibition, % at 5 µM;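 active means inhibition above about 55%, limit read from the data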;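 further: 0% = DMSO-treated cells and 100% = wells with medium but no cells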
aSyn 5UTR inh: MLPCN primary screen, SNCA 5' untranslated region; alpha-synuclein 5'UTR reporter, inhibitor activity; inhibition, % (tested at 7.5 µM); hit rate 0.82% among 300,000; AID 1813; in the data active means inhibition above about 60%;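 further: H4 neuroglioblastoma cells stably carrying SNCA 5'UTR luciferase fusion; 0% = DMSO wells and 100% = positive control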
Mdm2-MdmX inh: human Mdm2/MdmX binding inhibition; SaOS-2 split-luciferase Mdm2/MdmX complementation, luminescence; inhibition, % at 8 µM; O15151+Q00987; hit rate 3% among 330,000; AID 485346;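 active means inhibition of at least 50% at 8 µM in the primary screen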
Target sequence (O15151 whole entry, looked up): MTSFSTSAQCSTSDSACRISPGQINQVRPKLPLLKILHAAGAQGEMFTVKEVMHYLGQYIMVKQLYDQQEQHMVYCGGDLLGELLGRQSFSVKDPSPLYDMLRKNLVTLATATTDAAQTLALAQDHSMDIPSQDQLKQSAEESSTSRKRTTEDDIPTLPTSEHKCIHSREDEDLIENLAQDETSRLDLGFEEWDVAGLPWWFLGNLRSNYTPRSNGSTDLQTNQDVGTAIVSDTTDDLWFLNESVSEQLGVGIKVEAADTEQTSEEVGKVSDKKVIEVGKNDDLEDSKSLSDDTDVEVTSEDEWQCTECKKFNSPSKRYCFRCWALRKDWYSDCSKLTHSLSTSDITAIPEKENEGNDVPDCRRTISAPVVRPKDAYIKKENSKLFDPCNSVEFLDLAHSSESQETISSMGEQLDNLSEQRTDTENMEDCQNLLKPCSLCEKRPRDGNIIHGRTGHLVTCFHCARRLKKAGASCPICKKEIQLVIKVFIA
Target sequence (Q00987 whole entry, looked up): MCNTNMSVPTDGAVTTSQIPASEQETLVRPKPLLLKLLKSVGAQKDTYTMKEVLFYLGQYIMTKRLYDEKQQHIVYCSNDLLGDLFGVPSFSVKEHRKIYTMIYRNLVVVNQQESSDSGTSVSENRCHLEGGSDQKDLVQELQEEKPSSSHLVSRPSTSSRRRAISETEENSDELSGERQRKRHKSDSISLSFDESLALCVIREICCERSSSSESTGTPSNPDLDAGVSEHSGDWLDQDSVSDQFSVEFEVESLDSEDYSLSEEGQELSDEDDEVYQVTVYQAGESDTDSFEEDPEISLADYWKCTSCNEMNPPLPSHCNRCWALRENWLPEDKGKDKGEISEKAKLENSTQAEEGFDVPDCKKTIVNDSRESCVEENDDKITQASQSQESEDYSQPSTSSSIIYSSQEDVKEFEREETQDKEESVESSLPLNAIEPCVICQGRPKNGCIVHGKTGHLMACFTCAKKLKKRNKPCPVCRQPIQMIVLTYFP
697 NFkB inh: lowers PMA/ionomycin-induced NF-kB signal in 697 B cells | hit rate 0.33% among 330,000 | inhibition, % at 4 µM | 697 B-cell NF-kB luciferase reporter, 16 h; in the data active means inhibition above about 35%
* marks the source's active call; other numbers are inactive results. In the library only some 4.5% were active in any assay of this set; here they are far more common.

Screening COc1cc(OC)c(NC(=O)Cc2ccc(OC)c(S(=O)(=O)N3CCOCC3)c2)cc1Cl returned CSC inhib -3, Jurkat NFkB inh -5, Gli-Sufu antag 16, aSyn 5UTR inh -25, Mdm2-MdmX inh 12 and 697 NFkB inh 12.
`Cc1cc(C)nc(N/N=C/c2ccccc2OCc2ccccc2)n1` gave CSC inhib -2, Jurkat NFkB inh 3, Gli-Sufu antag 0, aSyn 5UTR inh -9, Mdm2-MdmX inh -3 and 697 NFkB inh 11.
COc1cc(NC(=O)CCS(=O)(=O)c2ccc3c(c2)n(C)c(=O)c(=O)n3C)cc(OC)c1 was read as CSC inhib -7, Jurkat NFkB inh -7, Gli-Sufu antag -3, aSyn 5UTR inh -30, Mdm2-MdmX inh 8 and 697 NFkB inh -3.
For CCN(c1ccccc1)S(=O)(=O)c1ccc(C(=O)Nc2nnc(-c3ccco3)o2)cc1 the results were CSC inhib 87*, Jurkat NFkB inh -16, Gli-Sufu antag -2, aSyn 5UTR inh 37, Mdm2-MdmX inh 42 and 697 NFkB inh -37.
For Cc1ccc(C)c(N2N=C(C(=O)NCCN3C(=O)S/C(=C\c4cccnc4)C3=O)CCC2=O)c1 the results were CSC inhib -9, Jurkat NFkB inh 9, Gli-Sufu antag 3, aSyn 5UTR inh -16, Mdm2-MdmX inh -1 and 697 NFkB inh -9.
For O=C(CSc1ncnc2nc[nH]c12)c1ccc(Cl)cc1 the results were CSC inhib 102*, Jurkat NFkB inh -12, aSyn 5UTR inh 14, Mdm2-MdmX inh 11 and 697 NFkB inh -17.
Screening O=[N+]([O-])c1cc(/C=N/n2cnnc2)ccc1N1CCCC1 returned CSC inhib -3, Jurkat NFkB inh -13, Gli-Sufu antag -4, aSyn 5UTR inh 65*, Mdm2-MdmX inh 3 and 697 NFkB inh -14.
`COc1ccc(C(C)(C)C)cc1NC(=O)Nc1ccc2c(c1)OCO2` gave CSC inhib 83*, Jurkat NFkB inh -8, Gli-Sufu antag 0, aSyn 5UTR inh 9, Mdm2-MdmX inh 48 and 697 NFkB inh -12.
`O=C1c2ccc3c4c(ccc(c24)C(=O)N1CCCCO)C(=O)N(CCCCO)C3=O` gave Gli-Sufu antag 38 and aSyn 5UTR inh 111*.
`CC(=O)c1cccc(NC(=O)COC(=O)c2ccc(S(C)(=O)=O)c([N+](=O)[O-])c2)c1` gave CSC inhib 58, Jurkat NFkB inh 9, Gli-Sufu antag -4, aSyn 5UTR inh -52, Mdm2-MdmX inh 15 and 697 NFkB inh 27.
Screening COc1cc(SC)ccc1C(=O)Nc1ccc(Cl)cn1 returned CSC inhib -12, Jurkat NFkB inh -54, Gli-Sufu antag -21, aSyn 5UTR inh 100*, Mdm2-MdmX inh 46 and 697 NFkB inh -174.
Screening CCN(CC)S(=O)(=O)c1ccc(Cl)c(C(=O)OC2CC(C)OC2=O)c1 (stereo not drawn) returned CSC inhib -8, Jurkat NFkB inh 10, Gli-Sufu antag -13, aSyn 5UTR inh 10, Mdm2-MdmX inh -10 and 697 NFkB inh 14.
`CN(Cc1ccc(C(F)(F)F)cc1)C(=O)C1CC(=O)N(Cc2ccco2)C1` (stereo not drawn) gave CSC inhib -12, Jurkat NFkB inh -2, Gli-Sufu antag -1, Mdm2-MdmX inh 2 and 697 NFkB inh -7.
CC1=C(C)/C(=N\OS(=O)(=O)c2ccc(C)cc2)C=CC1=O was read as CSC inhib 89* and Gli-Sufu antag -1.
Screening CC(NC(=O)NC12CC3CC(CC(C3)C1)C2)C1CCCO1 (stereo not drawn) returned CSC inhib 2, Jurkat NFkB inh -18, Gli-Sufu antag 26, aSyn 5UTR inh -7, Mdm2-MdmX inh -9 and 697 NFkB inh 1.
`CCOc1cc(/C=C/c2cccc[n+]2C)ccc1O` gave CSC inhib -14, Jurkat NFkB inh -6, Gli-Sufu antag 2, aSyn 5UTR inh 11, Mdm2-MdmX inh 4 and 697 NFkB inh -15.
For CCCCCn1c(=O)c(C(=O)c2ccccc2)nc2ccccc21 the results were CSC inhib -6, Jurkat NFkB inh 17, Gli-Sufu antag 7, aSyn 5UTR inh 0, Mdm2-MdmX inh 7 and 697 NFkB inh 7.
COc1ccccc1-c1oc2ccccc2c1C#CC1(O)CCCCC1 was read as CSC inhib 65, Jurkat NFkB inh -13, Gli-Sufu antag 28, Mdm2-MdmX inh 2 and 697 NFkB inh 11.
For CCC/C=C(\CCC)C(NS(=O)(=O)c1ccc(C(F)(F)F)cc1)c1ccccc1 (stereo not drawn) the results were CSC inhib 102* and aSyn 5UTR inh 4.
`O=c1c2ccccc2nc(N/N=C/c2ccc(O)cc2)n1O` gave CSC inhib -13, Jurkat NFkB inh -7, Gli-Sufu antag -51, aSyn 5UTR inh -44, Mdm2-MdmX inh -10 and 697 NFkB inh -8.
O=[N+]([O-])c1cc(S(=O)(=O)N2CCCCCC2)ccc1F was read as CSC inhib 102* and Gli-Sufu antag -2.
`Cc1[nH]c2ccccc2c1/C=N/Nc1ccc([N+](=O)[O-])cc1S(=O)(=O)Nc1ccc(Cl)cc1` gave CSC inhib 16, Jurkat NFkB inh -5, Gli-Sufu antag 11, aSyn 5UTR inh -20, Mdm2-MdmX inh 15 and 697 NFkB inh 3.
`O=C(Nc1ccc(OCc2ccccc2Cl)cc1)c1cccnc1` gave CSC inhib 61, Jurkat NFkB inh 8, Gli-Sufu antag 22, aSyn 5UTR inh 90*, Mdm2-MdmX inh 24 and 697 NFkB inh -2.
For O=C(NCc1cccnc1)/C(=C\c1ccc(-c2ccc(Cl)c(Cl)c2)o1)S(=O)(=O)c1ccccc1 the results were CSC inhib 113*, Gli-Sufu antag 10 and aSyn 5UTR inh -332.
Screening CC(C)(C)c1cc(Cl)ccc1OCCOCCN1CCCC1 returned CSC inhib 93*, Jurkat NFkB inh -23, Gli-Sufu antag 22, aSyn 5UTR inh -1, Mdm2-MdmX inh 21 and 697 NFkB inh -19.
For O=[N+]([O-])c1ccc(S(=O)(=O)Nc2ccc(-c3csc(-c4ccccc4)n3)cc2)cc1 the results were CSC inhib 100*, Jurkat NFkB inh 1, aSyn 5UTR inh -9, Mdm2-MdmX inh 38 and 697 NFkB inh 23.
CCCCCCc1cc2cc(-c3nnc(-c4ccccc4OC)o3)c(=O)oc2cc1O was read as CSC inhib inconclusive, Jurkat NFkB inh 2, Gli-Sufu antag -24, aSyn 5UTR inh -6, Mdm2-MdmX inh 18 and 697 NFkB inh 1.
COc1cccc(-n2cc(CN(C)Cc3nc(Cc4cccc(F)c4)no3)cn2)c1 was read as CSC inhib -6, Jurkat NFkB inh 1, Gli-Sufu antag -6, aSyn 5UTR inh 4, Mdm2-MdmX inh 35 and 697 NFkB inh 6.
Screening Cc1cccc(-c2oc3ccccc3c2C#CCCCCO)c1 returned CSC inhib 101*, Jurkat NFkB inh 9, Gli-Sufu antag 29, aSyn 5UTR inh 8, Mdm2-MdmX inh 30 and 697 NFkB inh -11.
